HP1b binding inh: blocks HP1-beta chromodomain binding to methylated histone tails. AlphaScreen HP1-beta / biotin-H3K9me3 peptide binding. Potency, µM (doses to about 114 µM), hits mostly inhibitors. 390,000 compounds, 0.56% hits. AID 540317; further: nearly all actives have a fitted effect of over 70% in size
Target sequence (P83916 whole entry, looked up): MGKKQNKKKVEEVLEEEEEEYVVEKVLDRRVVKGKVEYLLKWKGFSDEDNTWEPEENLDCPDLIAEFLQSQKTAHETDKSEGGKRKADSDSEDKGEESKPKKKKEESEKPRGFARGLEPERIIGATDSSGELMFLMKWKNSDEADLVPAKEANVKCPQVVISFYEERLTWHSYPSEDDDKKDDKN
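HP1-beta protein (50 nM final) preincubated 30 min at room temperature with biotinylated H3(1-18)K9me3 peptide (50 nM) in PBS pH 7.4, 0.01% Tween-20, then compound added for 30 min. AlphaScreen streptavidin donor/nickel chelate acceptor beads (10 ug/mL final), 30 min dark, luminescence read.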
G9a block: G9a (human) methyltransferase inhibition; G9a H3K9 monomethylation, AlphaScreen, 2 h; AID 504332; Potency, µM (top dose mostly 102 µM), actives largely listed as inhibitors; 350,000 compounds, 8.8% hits; further: nearly all actives have a fitted effect of over 75% in size
Target sequence (Q96KQ7 913-1193 limits assumed): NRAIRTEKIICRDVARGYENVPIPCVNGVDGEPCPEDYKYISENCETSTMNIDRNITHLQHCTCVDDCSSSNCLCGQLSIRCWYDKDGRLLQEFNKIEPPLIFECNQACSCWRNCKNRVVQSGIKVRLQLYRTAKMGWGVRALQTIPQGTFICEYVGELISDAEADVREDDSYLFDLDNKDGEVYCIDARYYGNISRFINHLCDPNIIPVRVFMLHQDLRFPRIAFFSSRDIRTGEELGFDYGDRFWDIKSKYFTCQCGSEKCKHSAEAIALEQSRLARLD
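AlphaScreen read-out: biotin-H3K9 peptide (500 nM) methylation by 20 nM enzyme with 20 uM SAM, 2 h at room temperature after 15 min compound preincubation; anti-monomethyl H3K9 antibody plus donor/acceptor beads, 10 min dark.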
BAZ2B block: BAZ2B (human) inhibition. 360,000 compounds, 4.4% hits. AlphaScreen BAZ2B-H3K14Ac peptide displacement. Q9UIF8. Potency, µM (titrated, usually from 114 µM), most hits filed as inhibitors; further: nearly all actives have a fitted effect of over 60% in size
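In this displacement format the biotinylated H3(5-23) peptide acetylated at Lys14 serves as ligand at 50 nM, with BAZ2B at 50 nM in PBS pH 7.4 containing 0.01% Tween-20. Donor and acceptor beads are 10 ug/mL final.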
Sfp inh: blocks B. subtilis Sfp PPTase activity | Q9F4F7 | Biochemical Sfp PPTase activity, qHTS | Potency, µM, usual class: inhibitors | 310,000 compounds, 3.5% hits;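 further: the enzyme is Sfp with the accession as filed and its product quenches rhodamine fluorescence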
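Step 1, compound plus 15 nM Sfp-PPTase, 15 min, room temperature. Step 2, add rhodamine-CoA (5 uM) and BHQ-2-YbbR (12.5 uM). Step 3, read 525/598 nm fluorescence at 0 and 30 min.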
12-LOX inh: ALOX12 (human) lipoxygenase inhibition; 580,000 compounds, 1.1% hits; P18054; Potency, µM (highest dose often 108 µM), hits mostly inhibitors; purified 12hLO, xylenol orange hydroperoxide absorbance
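Purified human 12hLO at 150 nM in 25 mM Hepes, 0.01% Triton X-100, pH 7.0, preincubated 15 min at room temperature with compound. Reaction started with 40 uM arachidonic acid, 30 min at room temperature. Hydroperoxide measured by Fe-xylenol orange, 573/405 nm absorbance ratio.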
JMJD2A Tudor inh: JMJD2A Tudor domain (human) inhibition | O75164 | AlphaScreen JMJD2A-Tudor / H3K4me3 peptide binding | Potency, µM (titrated, usually from 114 µM), usual class: inhibitors | 390,000 compounds, 4.4% hits; further: nearly all actives have a fitted effect of over 50% in size
Hits are given with their value; 0 = inactive; ? = inconclusive; - = no result given; ! = a repeat was not active; [ ] = another dose, or the depositor's remark. A selection: hits, their analogues and other compounds. The true share with any hit is near 8.7%. The call rests on the fitted dose curve; in most records, active means well fitted curve in the direction sought with a large enough effect; inconclusive means small, poorly fitted or top-dose-only effect, or another doubt; inactive means no such curve, though single readings can be large; an effect the other way counts as inactive or inconclusive.

SMILES	HP1b binding inh	G9a block	BAZ2B block	Sfp inh	12-LOX inh	JMJD2A Tudor inh
O=[N+]([O-])c1ccc(Cl)cc1CN1CCCCCC1	?	22µM	?	0	5µM	20µM
COC(=O)[C@@]1(Cc2ccc(F)cc2)[C@H]2c3cc(C(=O)N4CCCC4)n(CCc4c[nH]c5ccc(OC)cc45)c3C[C@H]2CN1C(=O)c1ccccc1	-	40µM	?	0	0	-
NC(=S)NNC(=O)c1cccc(Cl)c1	0	71µM	0	?	0	0
CCN(CC)CCOC(=O)C1(C2CCCCC2)CCCCC1	0	34µM!	?	0	0	0
Cc1ccc(N=C2C(=O)Nc3ccc(C)c(Br)c32)cc1	0	1.3µM	?	0	-	?
NNc1nc2sc3c(c2c(=O)n1-c1ccccc1)CCCC3	0	50µM	0	0	0	0
CCOc1cc(/C=C2\NC(=O)NC2=O)ccc1OCc1ccc(Cl)cc1	-	-	-	-	0	-
COc1ccc(/C=C/C(=O)NC(=S)Nc2ccc(S(=O)(=O)Nc3nccnc3OC)cc2)cc1	0	?	0	?	?	0
O=C1CC(Nc2ccc(N3CCOCC3)cc2)C(=O)N1Cc1ccccc1 (stereo unspecified)	0	8.9µM	?	0	0	?
COc1ccc(CN2CCCn3nc(C)c(-c4ccccc4Oc4ccccc4)c32)cc1O	-	-	-	-	0	-
O=C(Cn1c(-c2ccccc2)noc1=O)Nc1ccc(N2CCCCCC2)cc1	?	?	22µM	0	0	22µM
CC(=O)C1=C(C)NC(SCC(=O)c2ccc(-c3ccccc3)cc2)=C(C#N)C1c1cccnc1 (stereo unspecified)	-	15.8µM	0	22.4µM	-	-
CN1CCC(C(=O)N2Cc3ccccc3CC3(CCCN(Cc4ccncc4)C3)C2)CC1 (stereo unspecified)	-	-	-	-	0[6.33 µM]	-
Cc1ccc(C)c(NC(=S)N2CCN(c3ccccn3)CC2)c1	0	-	0	0	0	0
CN1CCN(Cc2c(O)ccc3cc(Br)ccc23)CC1	0	5µM	-	0	5.6µM	?
O=C(O)c1ccccc1Nc1ccc(OC(F)F)cc1	0	0	?	0	0	0
Cc1cccc(OCC(=O)NCc2nnc3c(-c4nc(C(C)C)no4)cccn23)c1	-	-	-	-	0	-
COc1ccc2[nH]cc(CCNc3cc(-c4ccccc4C)ncn3)c2c1	-	0[0.501 µM]	-	0	?	-
CN1CCN(c2ncc3nc(-c4cn(C)c5ccccc45)c(=O)n(-c4ccccc4)c3n2)CC1	-	0[0.501 µM]	-	0	6.3µM	-
Nc1cccc2ccc(C(=O)O)nc12	-	-	-	-	0	-
Cc1ccc2oc(=O)c(S(=O)(=O)N3CCCC(C)C3)cc2c1 (stereo unspecified)	-	-	-	-	0	-
CCCCCCNC(=O)N[C@H](C(=O)NCCC[C@H]1CN2C(=NC[C@H]2C)N1CCC(c1ccccc1)c1ccccc1)C(C)O (stereo partly specified)	-	?	20µM	2.24µM	-	-
Cc1ccc(NC(=S)NCc2ccc3[nH]c4c(c3c2)CCCC4)cc1	?	45µM	35µM	0	?	50µM
O=C(Cc1ccccc1)NNC(=O)Cc1ccccc1	0	0	0	0	0	0[11.4 µM]
Cn1cnc(S(=O)(=O)N2CCC(Cc3ccc(C(N)=O)cc3)CC2)c1	-	-	-	-	0	-
SMILES	HP1b binding inh	G9a block	BAZ2B block	Sfp inh	12-LOX inh	JMJD2A Tudor inh
O=C(CC1CCCC1)N1CCC(c2nc(CCOc3ccc(F)cc3)no2)C1 (stereo unspecified)	-	-	-	-	0	-
CCOC(=O)Cc1csc(NC(=S)NC(=O)c2ccccc2)n1	0	?	?	16µM	0	0
NNc1nc2cc3c(cc2s1)OCCO3	0	71µM	?	40µM	?	0
COc1ccc(Nc2nc(N)nc(CSC(=S)N3CCCCC3C)n2)cc1 (stereo unspecified)	0	?	0	0	0	?
O=C(C1COc2cc(S(=O)(=O)NCc3ccc(Cl)cc3)ccc2O1)N1CCCCCC1 (stereo unspecified)	-	-	-	-	0	-
CN1CCCN(C(=O)c2cccc(-c3ccc(C=C4C(=O)Nc5ccc(Cl)cc54)o3)c2)CC1	-	-	-	-	0	-
O=C(CSc1ccsc1[N+](=O)[O-])NCc1ccccc1	0	50µM	?	0	?	0
N#CC(c1nc2ccccc2nc1N1CCCC1)S(=O)(=O)c1cccs1 (stereo unspecified)	0	13µM	0	50µM	?	?
COc1ccc(CNC(=O)C(c2ccc(C)o2)N(C(=O)c2snc(C(N)=O)c2N)c2ccccc2OC)cc1 (stereo unspecified)	0	50µM	0	0	0	0
COc1cc2c(C#N)c(N3CCN(c4ccccc4OC)CC3)nc(N)c2c(N)n1	0	?	?	0	0	0
Cc1c(C(=O)CSc2nnc(C3CC3)n2C2CC2)oc2ccccc12	-	-	-	-	0	-
CC[n+]1c(C)n(-c2ccccc2)c2ccc(C(=O)OC)cc21	0	-	?	0	?	0
CCCc1cc(=O)[nH]c(SCC(=O)N2CCN(S(=O)(=O)c3ccccc3)C2)n1	-	-	-	-	0	-
COC(=O)/C(=N/Nc1ccccc1C)Sc1nnc(C(O)c2ccccc2)n1-c1ccccc1 (stereo unspecified)	0	15.8µM	0	?	?	0
CCOC(=O)c1cc2occc2n1Cc1ccc(F)cc1	0	0	?	0	0	0
Cc1ccc(NCSc2ccc(Cl)cc2)cc1	0	-	-	-	0	0
Cc1cc(S(=O)(=O)Nc2ccc(N(C)C)cc2)c(C)s1	0	?	45µM	0	?	50µM
CN1CCN([C@H]2CCN(C(=O)c3ccc(N(C)C)nc3)C[C@H]2CCC(=O)O)CC1	-	-	-	-	0	-
COc1ccccc1CNC(=O)c1ccc(-c2ccccc2C(F)(F)F)o1	0	?	0	0	0	0
Cc1ccc(C)n1-c1cc(S(=O)(=O)N2CCOCC2)ccc1N1CCCC1	0	?	0	?	?	79µM
CC(=O)c1cccc(S(=O)(=O)Nc2ccc(N3CCOCC3)cc2)c1	0	50µM	0	0	0	0
Cc1cc(C(=O)C(=O)O)c(C)n1-c1ccc(Cl)cc1	0	0	?	0	0	0
Cc1cncnc1C1CCN(c2cc(C3CC(N)C3)ncn2)CC1 (stereo unspecified)	-	-	-	-	14.1µM	-
COc1ccc(OC)c(NC(=O)CN(C)S(=O)(=O)c2ccc3[nH]c4c(c3c2)CCCC4)c1	?	13µM	?	-	0	?
O[C@@H]1CO[C@H]2[C@@H]1OC[C@@H]2n1nnnc1Sc1ccccc1	-	-	-	-	0	-
CC(=O)CC(=O)Nc1ccc(C(N)=O)cc1	0	25µM	0	0	0	0
COc1ccc(N=Nc2nc3ccc(Br)cc3n2C)cc1	?	6.3µM	63µM	0	0	?
C=CCOC(=O)C1=C(C)NC(SCC(=O)N(CC)CC)=C(C#N)C1c1ccccc1 (stereo unspecified)	0	0[12.7 µM]	0	0	0	0
CCOC(=O)c1sc(NC(=O)c2cc(CC)on2)c(C(=O)OCC)c1C	0	0	0	-	0	0
C/C(CCc1ccccc1)=N\NC(=S)NCCc1ccccc1	0	?	40µM	0	40µM	?
